Mtb UGM inh – M. tuberculosis UGM enzyme inhibitors, primary screen, biochemical, fluorescence polarization, single point | UDP-galactopyranose mutase (Mycobacterium tuberculosis (strain ATCC 25618 / H37Rv)), … | purified UGM, fluorescence polarization probe displacement | inhibition, % at 10 µM | 320,000 compounds, 0.06% hits; in the data active = inhibition above about 10%, passing the limit was not always enough
Target sequence (P9WIQ1 whole entry, looked up): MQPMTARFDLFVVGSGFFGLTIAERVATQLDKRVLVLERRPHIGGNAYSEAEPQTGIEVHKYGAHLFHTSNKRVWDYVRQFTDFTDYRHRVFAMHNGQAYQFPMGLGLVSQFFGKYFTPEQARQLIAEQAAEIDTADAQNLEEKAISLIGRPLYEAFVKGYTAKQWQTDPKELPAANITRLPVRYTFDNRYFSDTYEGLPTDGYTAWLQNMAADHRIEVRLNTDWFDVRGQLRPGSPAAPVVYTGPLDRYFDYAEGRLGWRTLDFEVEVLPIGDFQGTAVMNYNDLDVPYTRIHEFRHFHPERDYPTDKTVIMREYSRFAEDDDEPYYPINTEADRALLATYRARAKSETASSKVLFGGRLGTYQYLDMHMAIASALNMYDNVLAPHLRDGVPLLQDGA
Rv3671c protease – Rv3671c serine protease inhibitors, primary screen, biochemical, fluorescence polarization, M. tuberculosis H37Rv. P9WHR9. inhibition, % at 5.96 µM. 320,000 compounds, 0.048% hits; in the data active = inhibition above about 38%;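 note: extracellular domain of Rv3671c used as enzyme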
GDH-TPI inh – GDH-TPI coupling enzyme inhibitors, primary screen, artefact control for M. tuberculosis FBA inhibitor project, biochemical, absorbance, full deck. GDH-TPI coupled enzyme counterscreen, NADH absorbance. inhibition, % at 4.8 µM. 360,000 compounds, 1.2% hits. AID 588335, 2011; in the data active = inhibition above about 30%
RecA intein inh – Mtb RecA intein splicing inhibitors, primary screen, biochemical, fluorescence, HTS; Protein RecA (Mycobacterium tuberculosis (strain ATCC 25618 / H37Rv)), P9WHJ3; cell-free RecA intein splicing; inhibition, % (concentration not given with the values); 290,000 compounds, 0.75% hits; AID 2221, 2009; in the data active = inhibition above about 30%
Mtb FBA inh – Mtb FBA enzyme inhibitors, primary screen, biochemical, fluorescence, strain H37Rv; Fructose-bisphosphate aldolase (Mycobacterium tuberculosis (strain ATCC 25618 / H37Rv)), …; purified M. tuberculosis FBA, fluorescence read-out; inhibition, % at 1 µM; 360,000 compounds, 2.3% hits; AID 588726, 2011; in the data active = inhibition above about 27%
Mtb betalactam – beta-lactam sensitization of Mtb H37Rv, H37Rv. M. tuberculosis H37Rv growth with meropenem, percent inhibition. inhibition, % at 25 µM. 330,000 compounds, 0.27% hits. AID 434955, 2010; call rule not given here;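 note: growth measured after seven days incubation then overnight dye step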
Numbers stand for hits; 0 = inactive; - = no result shown; + = active, no number. Most compounds without a hit are left out; they make up all but 4% or so of the library.

SMILES	Mtb UGM inh	Rv3671c protease	GDH-TPI inh	RecA intein inh	Mtb FBA inh	Mtb betalactam
O=C1c2ccccc2NC(c2cccc(O)c2)N1NS(=O)(=O)c1ccccc1 (stereo not drawn)	0	0	0	0	0	0
CN1CC(C(=O)O)Cc2c1ccc1ccccc21 (stereo not drawn)	0	0	0	0	102.3	0
CC1(C)CC(=O)C=C(c2ccc3c(c2)OCO3)C1	0	0	32.8	0	0	0
COc1ccccc1C=NNC(=O)NN=Cc1ccccc1OC	-	-	31	-	0	-
CCN(CC(=O)NCc1cccs1)C(=O)/C=C/c1ccc(OC)cc1OC	0	0	0	0	0	0
CC1=NN(c2nc(-c3ccc(Cl)cc3)cs2)C(=O)C1	0	0	0	0	0	0
O=C(/C=C/c1ccc(F)cc1)Nc1ccc(S(=O)(=O)Nc2ncccn2)cc1	0	0	32.9	0	0	0
C[C@H]1CN([C@@H](C)CO)C(=O)c2cc(Br)cnc2O[C@H]1CN(C)C(=O)C1CCC1	-	-	0	-	0	-
Clc1ccc(C=NN2CCCCCC2)cc1Cl	-	-	0	-	0	-
Cc1ccc(C(=O)N=c2sccn2C)o1	0	0	33	0	0	0
COc1ccccc1NC(=O)CSc1nccn1Cc1ccccc1	0	0	0	0	0	0
CCOC(=O)Cc1nc2cc(Cl)ccc2o1	0	0	0	0	0	0
O=S(=O)(Nc1nc2ccccc2nc1NCC1CCCO1)c1cc(Cl)ccc1Cl (stereo not drawn)	0	0	0	0	0	0
O=C(COC(=O)c1cnccn1)NC1CCCc2ccccc21 (stereo not drawn)	0	0	0	-	0	0
O=C(N/N=C/c1c[nH]c2ccc(Br)cc12)C1CC1	0	0	32	0	0	0
C/C(=N\NC(=O)c1ccc(N/N=C(\C)c2ccncc2)cc1)c1ccncc1	0	0	31.5	0	0	0
CONC(=O)c1ccc(-c2cccc3nccn23)cc1	-	-	0	-	0	-
Cc1nc(N)sc1C(=O)N/N=C/c1ccccc1[N+](=O)[O-]	0	0	0	0	0	0
CCOc1ccc(/C=N/Nc2ccccn2)cc1OC	0	0	0	0	0	0
Cc1c(C(=O)O)cccc1-c1ccc(/C=N/n2cnnc2)o1	0	0	31	0	0	0
Cc1ccc(C(=O)NCc2ccccc2)c(F)c1F	0	0	0	0	0	0
COc1ccc(N2CCN(C(=O)CSc3ncccc3-c3nc4ccccc4[nH]3)CC2)cc1	0	0	0	0	0	0
O=S(=O)(N/N=C\C=C\c1ccccc1)c1ccc(Cl)cc1	0	0	59	0	0	0
Cc1nc(N2CCCCC2)c2sc(=S)n(C)c2n1	0	0	0	0	0	0
COc1ccc(OC)c(C=NNC(=O)c2ccccc2NS(=O)(=O)c2cccs2)c1	0	0	31	-	0	0
SMILES	Mtb UGM inh	Rv3671c protease	GDH-TPI inh	RecA intein inh	Mtb FBA inh	Mtb betalactam
O=c1c2ccccc2oc2ccc(NCCCN3CCOCC3)cc12	0	0	0	0	0	0
CC(NC(=O)C(NS(=O)(=O)c1cccs1)C(C)C)c1ccc(S(N)(=O)=O)cc1 (stereo not drawn)	0	0	0	-	0	0
O=C(O)c1cc(N2CCCCC2)ccn1	-	-	0	-	0	-
O=C(Nc1ccc2nn(-c3ccccc3)nc2c1)c1ccco1	0	0	32.7	0	0	0
O=C(Nc1ccc2ccccc2n1)c1ccccc1Br	0	0	0	-	0	0
CCN(CC)C(=O)c1sc2[nH]c(=S)n(-c3ccccc3)c(=O)c2c1C	0	0	33.2	0	0	0
COc1ccc(-c2cc(C(F)(F)F)n3nc(N)nc3n2)cc1	0	0	0	0	+	0
COc1ccc(C(=O)NCc2cccnc2)cc1	0	0	0	0	0	0
O=c1c2ccccc2oc2cc(NCCCN3CCOCC3)ccc12	0	0	0	0	+	0
CCOC(=O)c1nnc(-c2cccs2)nc1Oc1ccc(Cl)cc1	0	0	0	38	0	0
COc1ccc(-c2nc(C#N)c(NCC3CCCO3)o2)cc1 (stereo not drawn)	0	0	0	-	177.2	0
CCOc1cc(S(=O)(=O)N2CCC(Cc3ccccc3)CC2)c(OCC)cc1-n1cnnn1	0	0	0	0	0	0
COC(=O)c1c(NC(=O)/C=C/C(=O)O)sc(C)c1-c1ccc(C)cc1	0	0	0	43	0	0
COc1cc(OC)c(OC)cc1/C=N/NC(=S)NCC1CCCO1 (stereo not drawn)	0	0	33.8	0	0	0
COc1cc(NC(=O)c2cc(=O)[nH]c3ccc(S(=O)(=O)N4CCOCC4)cc23)cc(OC)c1	-	-	0	-	0	-
COc1ccc(C2NC(=O)c3ccccc3N2)cc1OC (stereo not drawn)	0	0	0	0	0	0
O=C(N/N=C/c1ccc([N+](=O)[O-])o1)c1cc(-c2ccncc2)nc2ccccc12	0	0	40	0	0	0
COc1ccc(O)c(C(=O)CC(=O)c2cccnc2)c1	-	-	0	-	115	-
O=C(Nc1ccc(Nc2ccncc2)cc1)c1ccc(Nc2ccnc3ccc([N+](=O)[O-])cc23)cc1	-	-	39.1	0	0	-
OCC[C@@H]1C[C@@H](O)[C@H](O)[C@]2(CCc3ccccc3O2)O1	0	0	0	0	0	0
CCOC(=O)c1c(C)[nH]c(C(=O)N/N=C/c2ccc(OC)c(OC)c2)c1C	0	0	43	0	0	0
Cc1cccc(C)c1NC(=O)CNC(=O)c1c(-c2ccccc2)noc1C	0	0	0	-	0	0
Cc1ccc(CNC(=O)C2CCCN(S(=O)(=O)c3c(C)noc3/C=C/N(C)C)C2)cc1 (stereo not drawn)	0	0	52	0	0	0
C=CCN1C(=O)S/C(=C/c2ccsc2)C1=O	0	0	0	0	0	0
O=C(Nc1ccc(/C=C/c2nc3ccccc3o2)cc1)c1cccc(C(F)(F)F)c1	0	0	36	0	0	0
COc1ccc(C(=O)/C=C/c2ccc(O)cc2)cc1	0	0	31.4	0	0	0
CCN(Cc1ccccc1)C(=O)CSc1nc(C)cc(=O)[nH]1	0	0	0	0	0	0
Cc1c(/C=C(\CC(=O)O)c2nc3ccccc3s2)cc(C#N)n1C	0	0	43	0	0	0
C[C@]12c3[nH]c4cc(-c5ccco5)ccc4c3CCN1C(=O)[C@@H](CC(=O)NCCCn1ccnc1)C[C@@H]2C(=O)N1CCCCC1	-	-	0	-	0	-

Screening results from PubChem.
